This note sets out measurements from PubChem BioAssay AID485270 (The Scripps Research Institute Molecular Screening Center, 2010).

SMILES strings stand for the structures. The whole screen tested about 330,000 compounds, of which about 5,800 (1.8%) were called active. Rule as the data show it: active = inhibition mostly above about 38% (no sharp cut-off); inactive = mostly below about 40%. This excerpt belongs to a sample that is enriched for actives.

For the assay, the target named is Orexin/Hypocretin receptor type 1 (Homo sapiens) (UniProt O43613). The assay can be described thus: blocks the human orexin 1 receptor (AID 485270).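 Also: 0% = agonist challenge alone and 100% = reference antagonist.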 The conditions noted are these: OX1R-expressing cells, FRET antagonist read-out; at 6.6 µM; hits give high values.
Sequence of Orexin/Hypocretin receptor type 1 (Homo sapiens) (O43613 whole entry, looked up): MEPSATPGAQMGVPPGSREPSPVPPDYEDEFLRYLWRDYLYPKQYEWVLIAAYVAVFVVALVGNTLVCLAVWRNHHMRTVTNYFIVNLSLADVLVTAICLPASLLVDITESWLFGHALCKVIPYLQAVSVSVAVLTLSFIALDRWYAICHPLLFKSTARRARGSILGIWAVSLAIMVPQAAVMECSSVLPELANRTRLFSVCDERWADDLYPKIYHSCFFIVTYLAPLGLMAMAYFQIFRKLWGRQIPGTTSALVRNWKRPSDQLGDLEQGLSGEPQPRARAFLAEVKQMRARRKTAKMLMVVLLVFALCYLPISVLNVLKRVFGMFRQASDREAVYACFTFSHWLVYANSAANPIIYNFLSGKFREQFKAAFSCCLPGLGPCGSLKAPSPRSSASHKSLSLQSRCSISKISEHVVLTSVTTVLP
Take `COc1ccc(/C(O)=C2/C(=O)C(=O)N(CCCN(C)C)C2c2ccccc2)cc1OC` (stereo not given): the inhibition (in general, the drop in the measured response relative to a control, in per cent) was 4.51% (inactive).

As for `Cc1cccc([C@H]2[C@@H]3C=CC[C@@H](C)[C@@H]3C(=O)N2Cc2ccccc2)c1`, the inhibition is 23.4% (inactive). The result for `COc1ccccc1NS(=O)(=O)c1ccc(C)c(C(=O)NNC(=O)c2csc(N3CCOCC3)n2)c1` reads 2.72% (inactive); that for `Cc1c(C#N)c2ncn(CC#N)c(=O)c2n1-c1ccccc1`, 16.1% (inactive); that for `COc1ccc(C(=O)NC2CC(C)(C)Cc3c2cnn3-c2ccccc2C)o1` (stereo not given), 71.7% (active). For `CC(=O)c1ccc(NC(=O)CSc2nc3ccccc3c(=O)n2CCCN2CCOCC2)cc1`, the inhibition was 3.62% (inactive). As for `Cc1ccc(NC(=O)CSc2nn3c(=O)c(C)nnc3s2)cc1Cl`, the inhibition is 53.8% (active). As to `COc1cc(OC)cc(-c2cc3ccc(F)cc3cn2)c1`, the inhibition is 18.6% (inactive).

In the case of `COc1ccc(-c2nc(CS(=O)CC(=O)NCc3ccccn3)c(C)o2)cc1` (stereo not given), the inhibition was 1.65% (inactive). Consider `C=CC[C@@H](CC(=O)N[C@@H](CO)Cc1ccccc1)C(=O)NCCOC(=O)[C@@H](CC=C)CC(=O)OC(C)(C)C`, for which the inhibition was 14.3% (inactive).

Turning to `O=C(O)C1CCCCC1C(=O)N1CCN(S(=O)(=O)c2ccc(F)cc2)CC1` (stereo not given), the inhibition was 7.06% (inactive). Consider `O=C(COC(=O)/C=C/c1cccc(Cl)c1)NCc1cccs1`, for which the inhibition is 5.6% (inactive). Turning to `CN(c1ccccc1)S(=O)(=O)c1cc(C(=O)N2CCN(c3ncccn3)CC2)ccc1Cl`, the inhibition was 4.83% (inactive).

Take `N#Cc1ccc(C(=O)Nc2cccc3cccnc23)c(F)c1`: the inhibition was 11% (inactive). Consider `COc1ccc(C(=O)COC(=O)c2ccc([N+](=O)[O-])s2)cc1OC`, for which the inhibition was 38.5% (active). `CCc1ccc(CN(C)C(=O)CCc2nnc(-c3ccc(-c4ccccc4)cc3)o2)nc1`: the inhibition was 3.52% (inactive). As to `CC(=O)c1ccc(NC(=O)Nc2ccc([N+](=O)[O-])cc2C)cc1`, the inhibition is 26% (inactive). The result for `COc1ccc(N(C)C(=O)CCS(=O)(=O)c2cccc3nsnc23)cc1` reads 128% (active); that for `CC[C@]12c3[nH]c4ccc(OC)cc4c3CCN1C(=O)C(CC(=O)NCc1ccco1)C[C@@H]2C(=O)N1CCN(C(=O)C2CC2)CC1` (stereo not given in full), 6.49% (inactive).

Take `COc1cccc(NC(=O)CSc2nnc(C3CCCCC3)n2N)c1`: the inhibition was 6.23% (inactive). On to `O=C(c1ccc2c(c1)OCO2)N1CCOCC1`, for which the inhibition is 14.4% (inactive). In the case of `O=C(COc1ccc(Br)cc1F)NCC1(N2CCCCC2)CCCCC1`, the inhibition is 9.11% (inactive). Regarding `CCOC(=O)c1c(C)nc2c(c1C)c(=O)oc1ccccc12`, the inhibition was 4% (inactive). Take `O=C(NCCC1CCCCN1S(=O)(=O)c1cccs1)C(=O)Nc1ccc(F)cc1F` (stereo not given): the inhibition is 12.6% (inactive). Turning to `Cc1cc(C(=O)Cn2cnc3cc([N+](=O)[O-])ccc3c2=O)c(C)n1CC1CCCO1` (stereo not given), the inhibition was 53.2% (inactive).

Take `O=[N+]([O-])c1ccc(N=Cc2c(O)ccc3ccccc23)cc1`: the inhibition was 26.6% (inactive). `Cc1onc(-c2ccccc2Cl)c1C(=O)NCCn1ccc2ccccc21`: the inhibition is 69.4% (active). The result for `CCOC(=O)C1C(c2ccc(Cl)cc2)NC(=S)NC1(O)C(F)(F)F` (stereo not given) reads 2.06% (inactive); that for `O=C(NCc1ccc2c(c1)OCO2)c1c(-c2ccsc2)sc2ccccc12`, 35.8% (inactive); that for `O=C(COC(=O)c1n[nH]c2ccccc12)Nc1ccccc1Br`, 19.4% (inactive). The result for `CC(OC(=O)c1ccc(Cl)cc1O)C(=O)NCCC1=CCCCC1` (stereo not given) reads 5.93% (inactive); that for `Nn1c(SCC(=O)Nc2ccc3c(c2)CCC3)nnc1C1CC1`, 10.2% (inactive); that for `C#CCOCCOCCOCCNc1nc(N2CCN(C(=O)[C@H](CCC(=O)O)n3cc(CN)nn3)CC2)nc(N2CCN(C(=O)[C@H](CCC(=O)O)n3cc(CN)nn3)CC2)n1`, 4.4% (inactive). The result for `CC1=NN(c2ccccc2)C(=O)C1C(=O)c1ccc([N+](=O)[O-])cc1` (stereo not given) reads 33.4% (inactive).

Regarding `COc1cc(S(=O)(=O)N2CCN(C(=O)C3CC3)CC2)ccc1NC(C)=O`, the inhibition is 10.5% (inactive). Regarding `CC(C)COc1ccc(C(=O)NNC(=O)CCC(=O)c2cccs2)cc1`, the inhibition was 2.01% (inactive).

For the compound `O=C(NC(Cc1c[nH]c2ccccc12)C(=O)N/N=C/c1ccc(Br)cc1)c1cccs1` (stereo not given), the inhibition was 68.7% (active).

Regarding `CC(=O)N1CCCc2cc(S(=O)(=O)N3CCCC(C(=O)NCc4ccc(Cl)cc4)C3)ccc21` (stereo not given), the inhibition was 10.5% (inactive). For the compound `CC1CCN(C(=O)COC(=O)c2cc(=O)[nH]c3ccccc23)CC1`, the inhibition was 3.71% (inactive). Take `O=C(N/N=C/c1sc(N2CCCCC2)nc1-c1cccs1)c1cccnc1`: the inhibition is 111% (active). Regarding `C[C@H](CO)N1C[C@H](C)[C@@H](CN(C)C(=O)Nc2ccc3c(c2)OCO3)Oc2c(cccc2N(C)C)C1=O`, the inhibition is -4.67% (inactive). Turning to `CCC(=O)N1CCc2cc(S(=O)(=O)CCC(=O)N3CCN(c4ccccc4F)CC3)ccc21`, the inhibition is 5.14% (inactive). The result for `Cc1ccc2occ(/C=N/NC(=O)c3ccccc3C)c(=O)c2c1` reads 11.9% (inactive); that for `CSc1ccc(/C=N\NC(=O)CC(=O)NC(C)C)cc1`, 9.93% (inactive); that for `COc1cccc(C(=O)NNC(=O)c2cccc(F)c2)c1`, -10.7% (inactive). For the compound `COC(=O)c1ccc(NC(=O)c2cc3c(CO)cnc(C)c3oc2=Nc2cccc(C(N)=O)c2)cc1`, the inhibition is 7.42% (inactive). Then `Cc1cc(NC(=O)CSc2nnnn2-c2ccc(F)cc2)no1`, with 10.1% (inactive); and `CC(C)NC(=O)Nc1cccc2c1O[C@H](CN(C)S(=O)(=O)c1cccs1)[C@@H](C)CN([C@H](C)CO)C2=O`, with -2.12% (inactive). Then `COc1ccc(CCNC(=O)COC(=O)Cc2ccccc2F)cc1`, with 2.3% (inactive); and `O=C(N/N=C/c1cc(Cl)cc([N+](=O)[O-])c1O)C(O)(c1ccccc1)c1ccccc1`, with 54.6% (active). As for `CC(C)(C)n1cnnc1Sc1ccc([N+](=O)[O-])cn1`, the inhibition was 36.8% (inactive). Take `COC(=O)[C@]1(Cc2ccccc2)N[C@H](CN(C)S(=O)(=O)c2ccc(F)cc2)[C@@H]2C(=O)N(Cc3ccccc3)C(=O)[C@@H]21`: the inhibition was 15.4% (inactive). Consider `O=C(c1ccc(N2CCOCC2)c([N+](=O)[O-])c1)N1CCN(c2ccccc2F)CC1`, for which the inhibition is 7.32% (inactive). As for `Cc1cc(C(C)(C)C)oc1C(=O)N(CC(=O)NC1CCCC1)Cc1ccc(Cl)cc1`, the inhibition is 22.5% (inactive). In the case of `O=C1c2ccccc2C(=O)c2c1cccc2N1CCN(C/C=C/c2ccccc2)CC1`, the inhibition was 20.4% (inactive).

Take `CCCOc1ccc(/C(O)=C2/C(=O)C(=O)N(CCN(C)C)C2c2ccc(OC)c(OC)c2)cc1` (stereo not given): the inhibition is 31.1% (inactive).

As to `COCCCNC(=S)NC(=O)c1ccccc1`, the inhibition was 6.25% (inactive). For `C[C@H](CO)N1C[C@H](C)[C@@H](CN(C)Cc2ccc(-c3ccccc3)cc2)Oc2ccc(NC(=O)Cn3cnnn3)cc2C1=O`, the inhibition was -2.89% (inactive). Turning to `CC(=O)N(C1=C(Cl)C(=O)c2ccccc2C1=O)c1ccc(C(=O)O)cc1`, the inhibition is 39.2% (active).

For the compound `COc1cc(/C=C/C(=O)OCC(=O)NCCCc2ccccc2)ccc1O`, the inhibition was 5.75% (inactive).

Consider `CC1CCCCC1NC(=O)Cn1c(=O)cnc2ccccc21` (stereo not given), for which the inhibition was 7.4% (inactive). On to `Cc1nc(-c2ccc([N+](=O)[O-])cc2)c(-c2ccccc2)o1`, for which the inhibition is 5.07% (inactive). On to `CCc1ccccc1NC(=O)c1ccc2snnc2c1`, for which the inhibition is 19.6% (inactive). With `O=C(CN1C(=O)/C(=C\c2ccc(C(F)(F)F)cc2)Sc2ccccc21)NCc1ccco1`, the inhibition was 38.3% (inactive). As for `CCn1c(C)nc2c1C(=O)c1ccccc1C2=O`, the inhibition is 99.7% (active). Turning to `CCOC(=O)C1CCCN(C(=O)CSc2nnc3nc(C)cc(C)n23)C1` (stereo not given), the inhibition is 0.28% (inactive).

Regarding `CC(=O)c1c(C)[nH]c(C(=O)COC(=O)c2cccc(S(=O)(=O)N(C)c3ccccc3)c2)c1C`, the inhibition was 69.6% (active). Then `O=C(Nc1ccccc1Cl)/C(Cl)=C(\Cl)S(=O)c1ccccc1` (stereo not given), with 87.9% (active); and `CCOC(=O)Cn1c(O)c(N=NC(=O)CNC(=O)Cc2ccccc2)c2ccccc21`, with 38.3% (active); and `CC(C)N(C(=O)[C@H]1C[C@H](CC(=O)NCCC2=CCCCC2)C(=O)N2CCc3c([nH]c4cc(CCC(=O)N(C)C)ccc34)[C@]12C)C(C)C`, with 10.8% (inactive). With `CCCN(C(=O)CSc1nnc(N)s1)c1c(N)n(Cc2ccccc2)c(=O)[nH]c1=O`, the inhibition is 2.18% (inactive). `CCCN(CC1CC1)C(=O)COC(=O)c1ccc(C)cc1O`: the inhibition is 10.6% (inactive). For the compound `Cc1ccc(C)c(NC(=O)CN(C)C(=O)COc2ccc3ccccc3c2)c1`, the inhibition was 19.9% (inactive).

`COc1ccc(-n2c(C)cc(C(=O)COC(=O)c3cc(OC)c(OC)cc3NC(=O)c3cccs3)c2C)cc1`: the inhibition was 1.91% (inactive). With `O=C(COC(=O)c1cc(S(=O)(=O)N2CCOCC2)ccc1F)NC1CC1`, the inhibition was 8.42% (inactive).

For `O=C(COC(=O)c1ccncc1)Nc1ccc2c(c1)OCO2`, the inhibition was 9.22% (inactive).

As for `Cc1c(NC(=O)C(C)OC(=O)c2ccccc2O)c(=O)n(-c2ccccc2)n1C` (stereo not given), the inhibition is 5.32% (inactive). For the compound `CCOc1ccccc1Nc1nnc(SCC(=O)NCC2CCCO2)s1` (stereo not given), the inhibition was 6.79% (inactive). The result for `COc1ccc(CN(C)C(=O)c2cc(-c3ccc(C)cc3C)nc3ccccc23)c(OC)c1OC` reads 43.5% (active); that for `O=C(Cc1cccs1)NCc1cccc(C(F)(F)F)c1`, -2.11% (inactive).
